Columns and labels:
[1] = molecular target: Sphingosine kinase 1 (Homo sapiens) (UniProt Q9NYA1); details: at 1 µM;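 also: mean SPHK1 inhibition value reported from the GSK PKIS kinase panel screen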
[2] = molecular target: T1, Sphingosine kinase 2 (Homo sapiens) (UniProt Q9NRA0); details: at 0.1 µM
T1 sequence (whole entry): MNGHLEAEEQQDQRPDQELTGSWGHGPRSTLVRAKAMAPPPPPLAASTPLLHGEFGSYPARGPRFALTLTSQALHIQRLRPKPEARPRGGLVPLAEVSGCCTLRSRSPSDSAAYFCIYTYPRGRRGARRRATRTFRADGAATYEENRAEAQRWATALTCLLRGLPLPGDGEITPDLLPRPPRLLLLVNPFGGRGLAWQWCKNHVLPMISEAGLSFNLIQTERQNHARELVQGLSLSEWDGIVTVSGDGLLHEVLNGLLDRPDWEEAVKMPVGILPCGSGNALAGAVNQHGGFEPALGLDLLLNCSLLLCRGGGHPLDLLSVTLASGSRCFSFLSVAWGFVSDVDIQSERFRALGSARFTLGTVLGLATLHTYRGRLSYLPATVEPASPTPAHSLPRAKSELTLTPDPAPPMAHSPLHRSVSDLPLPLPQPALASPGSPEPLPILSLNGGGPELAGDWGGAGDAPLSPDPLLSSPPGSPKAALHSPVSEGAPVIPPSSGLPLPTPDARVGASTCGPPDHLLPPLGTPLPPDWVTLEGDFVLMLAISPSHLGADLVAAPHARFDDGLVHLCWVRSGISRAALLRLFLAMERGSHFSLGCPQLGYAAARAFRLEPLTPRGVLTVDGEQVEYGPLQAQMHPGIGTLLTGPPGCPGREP

[3] = molecular target: T1, Sphingosine kinase 2 (Homo sapiens); details: at 1 µM
[4] = molecular target: Casein kinase II subunit alpha (Homo sapiens) (UniProt P68400); details: at 0.1 µM
[5] = molecular target: Casein kinase II subunit alpha (Homo sapiens) (UniProt P68400); details: at 1 µM
[6] = molecular target: T2, Inhibitor of nuclear factor kappa-B kinase subunit alpha (Homo sapiens) (UniProt O15111); details: at 0.1 µM
T2 sequence (whole entry): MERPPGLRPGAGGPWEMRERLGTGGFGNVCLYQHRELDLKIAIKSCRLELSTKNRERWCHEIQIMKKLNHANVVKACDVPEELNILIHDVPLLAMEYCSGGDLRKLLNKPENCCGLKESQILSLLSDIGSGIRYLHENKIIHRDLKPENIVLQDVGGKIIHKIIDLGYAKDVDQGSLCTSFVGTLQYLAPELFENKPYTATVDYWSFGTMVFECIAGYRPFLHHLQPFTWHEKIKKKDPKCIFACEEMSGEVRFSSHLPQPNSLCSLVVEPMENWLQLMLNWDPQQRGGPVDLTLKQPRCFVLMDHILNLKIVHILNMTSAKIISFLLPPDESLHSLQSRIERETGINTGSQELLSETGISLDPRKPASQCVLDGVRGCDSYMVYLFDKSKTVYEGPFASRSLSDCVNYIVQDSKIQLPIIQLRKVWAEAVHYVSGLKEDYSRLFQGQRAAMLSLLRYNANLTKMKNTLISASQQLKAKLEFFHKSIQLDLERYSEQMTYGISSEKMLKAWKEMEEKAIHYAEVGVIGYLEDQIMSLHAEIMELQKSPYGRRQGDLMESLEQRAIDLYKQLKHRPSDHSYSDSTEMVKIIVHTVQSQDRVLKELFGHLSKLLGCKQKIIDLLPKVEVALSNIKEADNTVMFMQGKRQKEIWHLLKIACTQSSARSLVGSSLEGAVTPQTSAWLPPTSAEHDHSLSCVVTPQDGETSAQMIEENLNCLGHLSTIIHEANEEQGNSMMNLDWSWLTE

[7] = molecular target: T2, Inhibitor of nuclear factor kappa-B kinase subunit alpha (Homo sapiens); details: at 1 µM
[8] = molecular target: T3, Inhibitor of nuclear factor kappa-B kinase subunit beta (Homo sapiens) (UniProt O14920); details: at 0.1 µM
T3 sequence (whole entry): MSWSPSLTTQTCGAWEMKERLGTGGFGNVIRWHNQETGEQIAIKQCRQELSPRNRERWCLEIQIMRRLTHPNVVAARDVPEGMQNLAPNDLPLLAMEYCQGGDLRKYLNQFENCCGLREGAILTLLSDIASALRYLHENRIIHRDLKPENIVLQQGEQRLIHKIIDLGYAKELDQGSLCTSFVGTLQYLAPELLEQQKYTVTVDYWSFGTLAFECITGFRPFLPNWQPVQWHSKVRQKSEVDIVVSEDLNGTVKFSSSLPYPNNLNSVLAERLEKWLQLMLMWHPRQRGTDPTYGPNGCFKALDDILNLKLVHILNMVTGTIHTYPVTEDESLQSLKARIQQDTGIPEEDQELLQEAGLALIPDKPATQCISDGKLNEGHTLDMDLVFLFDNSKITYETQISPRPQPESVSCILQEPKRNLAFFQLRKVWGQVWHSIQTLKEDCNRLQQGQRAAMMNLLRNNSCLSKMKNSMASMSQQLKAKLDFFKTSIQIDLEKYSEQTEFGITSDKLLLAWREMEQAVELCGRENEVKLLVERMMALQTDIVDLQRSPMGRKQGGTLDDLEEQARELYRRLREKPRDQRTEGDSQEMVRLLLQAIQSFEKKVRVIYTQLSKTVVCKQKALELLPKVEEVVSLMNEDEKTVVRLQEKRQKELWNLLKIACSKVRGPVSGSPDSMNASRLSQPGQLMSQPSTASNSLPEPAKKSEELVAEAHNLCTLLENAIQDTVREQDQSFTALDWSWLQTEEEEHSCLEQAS

[9] = molecular target: T3, Inhibitor of nuclear factor kappa-B kinase subunit beta (Homo sapiens); details: at 1 µM
[10] = molecular target: T4, Inhibitor of nuclear factor kappa-B kinase subunit epsilon (Homo sapiens) (UniProt Q14164); details: at 0.1 µM
T4 sequence (whole entry): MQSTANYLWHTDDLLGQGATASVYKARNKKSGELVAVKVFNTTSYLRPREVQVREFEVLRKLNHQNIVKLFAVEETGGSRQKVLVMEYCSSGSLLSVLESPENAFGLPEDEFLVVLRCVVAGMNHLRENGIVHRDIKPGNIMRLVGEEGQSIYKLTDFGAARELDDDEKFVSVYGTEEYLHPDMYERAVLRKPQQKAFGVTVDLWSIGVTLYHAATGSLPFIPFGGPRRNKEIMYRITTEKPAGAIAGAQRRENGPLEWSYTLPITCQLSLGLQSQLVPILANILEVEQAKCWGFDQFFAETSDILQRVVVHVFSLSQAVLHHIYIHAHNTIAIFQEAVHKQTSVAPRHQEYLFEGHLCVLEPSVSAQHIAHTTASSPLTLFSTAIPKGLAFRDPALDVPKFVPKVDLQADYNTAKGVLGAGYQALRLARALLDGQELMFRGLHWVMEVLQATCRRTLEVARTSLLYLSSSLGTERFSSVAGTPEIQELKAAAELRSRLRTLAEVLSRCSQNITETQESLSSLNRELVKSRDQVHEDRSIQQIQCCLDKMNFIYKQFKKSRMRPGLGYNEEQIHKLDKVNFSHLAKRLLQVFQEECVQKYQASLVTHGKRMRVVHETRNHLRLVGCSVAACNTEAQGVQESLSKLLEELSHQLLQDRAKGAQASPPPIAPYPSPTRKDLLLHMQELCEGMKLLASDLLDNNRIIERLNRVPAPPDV

[11] = molecular target: T4, Inhibitor of nuclear factor kappa-B kinase subunit epsilon (Homo sapiens); details: at 1 µM
[12] = molecular target: T5, Serine/threonine-protein kinase Nek1 (Homo sapiens) (UniProt Q96PY6); details: at 0.1 µM
T5 sequence (whole entry): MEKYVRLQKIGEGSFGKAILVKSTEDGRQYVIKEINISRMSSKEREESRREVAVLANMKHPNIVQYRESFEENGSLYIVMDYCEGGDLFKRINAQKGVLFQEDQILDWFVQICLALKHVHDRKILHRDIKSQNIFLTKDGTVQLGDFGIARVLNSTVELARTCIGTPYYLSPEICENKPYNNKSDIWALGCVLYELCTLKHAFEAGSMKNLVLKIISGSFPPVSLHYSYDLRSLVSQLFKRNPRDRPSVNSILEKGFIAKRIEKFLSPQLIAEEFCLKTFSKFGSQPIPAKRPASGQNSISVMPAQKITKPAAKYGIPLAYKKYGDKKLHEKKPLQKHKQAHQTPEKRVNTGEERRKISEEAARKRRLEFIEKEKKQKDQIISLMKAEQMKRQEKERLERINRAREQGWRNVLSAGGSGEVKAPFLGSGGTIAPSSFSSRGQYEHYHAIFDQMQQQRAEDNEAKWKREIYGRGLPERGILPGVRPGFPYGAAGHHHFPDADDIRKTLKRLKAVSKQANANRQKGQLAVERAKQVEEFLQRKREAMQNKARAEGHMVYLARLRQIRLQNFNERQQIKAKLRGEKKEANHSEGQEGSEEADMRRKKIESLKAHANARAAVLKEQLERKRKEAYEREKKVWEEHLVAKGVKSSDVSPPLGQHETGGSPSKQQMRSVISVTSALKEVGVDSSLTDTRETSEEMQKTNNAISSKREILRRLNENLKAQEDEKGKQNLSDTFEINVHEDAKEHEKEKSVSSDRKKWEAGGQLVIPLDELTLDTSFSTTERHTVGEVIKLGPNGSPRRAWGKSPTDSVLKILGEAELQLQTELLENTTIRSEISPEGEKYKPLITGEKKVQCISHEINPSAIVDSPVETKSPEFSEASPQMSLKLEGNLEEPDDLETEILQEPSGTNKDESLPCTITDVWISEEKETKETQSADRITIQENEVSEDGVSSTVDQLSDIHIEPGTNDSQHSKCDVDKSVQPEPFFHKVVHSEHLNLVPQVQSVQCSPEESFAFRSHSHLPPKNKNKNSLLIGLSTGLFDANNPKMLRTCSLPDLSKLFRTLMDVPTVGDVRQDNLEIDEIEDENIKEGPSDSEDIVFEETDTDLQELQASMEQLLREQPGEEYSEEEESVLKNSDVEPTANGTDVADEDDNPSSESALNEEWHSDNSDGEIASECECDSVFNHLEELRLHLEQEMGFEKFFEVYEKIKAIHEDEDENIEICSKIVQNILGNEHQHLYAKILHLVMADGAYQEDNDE

[13] = molecular target: T5, Serine/threonine-protein kinase Nek1 (Homo sapiens); details: at 1 µM
[14] = molecular target: T6, Serine/threonine-protein kinase Nek2 (Homo sapiens) (UniProt P51955); details: at 0.1 µM
T6 sequence (whole entry): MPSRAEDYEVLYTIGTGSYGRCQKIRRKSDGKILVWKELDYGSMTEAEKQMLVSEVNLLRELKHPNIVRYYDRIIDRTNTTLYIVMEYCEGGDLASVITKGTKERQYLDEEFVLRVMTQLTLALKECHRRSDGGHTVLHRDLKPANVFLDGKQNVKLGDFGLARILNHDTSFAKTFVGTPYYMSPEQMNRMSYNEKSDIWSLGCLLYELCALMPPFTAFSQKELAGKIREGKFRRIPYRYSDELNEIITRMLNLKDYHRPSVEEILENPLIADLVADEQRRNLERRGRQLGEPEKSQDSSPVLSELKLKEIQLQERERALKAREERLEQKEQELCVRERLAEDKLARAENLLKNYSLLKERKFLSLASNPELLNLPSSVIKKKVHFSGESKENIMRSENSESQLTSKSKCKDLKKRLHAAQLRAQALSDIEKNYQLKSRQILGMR

[15] = molecular target: T6, Serine/threonine-protein kinase Nek2 (Homo sapiens); details: at 1 µM
[16] = molecular target: Serine/threonine-protein kinase Nek6 (Homo sapiens) (UniProt Q9HC98); details: at 0.1 µM
[17] = molecular target: Serine/threonine-protein kinase Nek6 (Homo sapiens) (UniProt Q9HC98); details: at 1 µM
[18] = molecular target: Serine/threonine-protein kinase Nek7 (Homo sapiens) (UniProt Q8TDX7); details: at 0.1 µM
[19] = molecular target: Serine/threonine-protein kinase Nek7 (Homo sapiens) (UniProt Q8TDX7); details: at 1 µM
[20] = molecular target: T7, Serine/threonine-protein kinase Nek9 (Homo sapiens) (UniProt Q8TD19); details: at 0.1 µM;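 also: reported value is the mean percent inhibition of NEK9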
T7 sequence (whole entry): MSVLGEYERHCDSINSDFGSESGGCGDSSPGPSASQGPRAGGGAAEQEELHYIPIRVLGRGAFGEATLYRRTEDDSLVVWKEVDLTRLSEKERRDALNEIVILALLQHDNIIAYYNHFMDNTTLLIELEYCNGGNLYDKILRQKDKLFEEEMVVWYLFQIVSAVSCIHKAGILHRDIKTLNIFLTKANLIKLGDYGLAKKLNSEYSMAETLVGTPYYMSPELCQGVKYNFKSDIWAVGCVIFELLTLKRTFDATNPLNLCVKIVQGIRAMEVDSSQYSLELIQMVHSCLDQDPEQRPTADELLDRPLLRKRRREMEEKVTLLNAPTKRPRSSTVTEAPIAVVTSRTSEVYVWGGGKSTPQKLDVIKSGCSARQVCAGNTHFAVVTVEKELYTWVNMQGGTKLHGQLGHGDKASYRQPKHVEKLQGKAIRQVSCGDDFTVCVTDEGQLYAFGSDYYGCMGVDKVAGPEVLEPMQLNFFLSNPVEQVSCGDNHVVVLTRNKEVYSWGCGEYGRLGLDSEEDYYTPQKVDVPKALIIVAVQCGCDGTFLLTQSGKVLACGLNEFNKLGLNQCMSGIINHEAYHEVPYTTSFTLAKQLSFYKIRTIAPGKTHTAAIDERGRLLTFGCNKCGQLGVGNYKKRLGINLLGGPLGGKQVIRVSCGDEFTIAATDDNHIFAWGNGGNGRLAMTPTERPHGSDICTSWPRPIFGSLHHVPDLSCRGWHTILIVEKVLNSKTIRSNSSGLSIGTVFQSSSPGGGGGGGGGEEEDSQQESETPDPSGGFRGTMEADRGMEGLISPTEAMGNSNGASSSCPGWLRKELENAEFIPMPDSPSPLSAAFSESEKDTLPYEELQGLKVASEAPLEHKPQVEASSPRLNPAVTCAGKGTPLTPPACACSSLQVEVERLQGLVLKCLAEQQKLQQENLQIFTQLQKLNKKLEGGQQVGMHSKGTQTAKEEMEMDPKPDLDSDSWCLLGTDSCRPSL

Chain of Casein kinase II subunit alpha (Homo sapiens) (P68400 whole entry, looked up): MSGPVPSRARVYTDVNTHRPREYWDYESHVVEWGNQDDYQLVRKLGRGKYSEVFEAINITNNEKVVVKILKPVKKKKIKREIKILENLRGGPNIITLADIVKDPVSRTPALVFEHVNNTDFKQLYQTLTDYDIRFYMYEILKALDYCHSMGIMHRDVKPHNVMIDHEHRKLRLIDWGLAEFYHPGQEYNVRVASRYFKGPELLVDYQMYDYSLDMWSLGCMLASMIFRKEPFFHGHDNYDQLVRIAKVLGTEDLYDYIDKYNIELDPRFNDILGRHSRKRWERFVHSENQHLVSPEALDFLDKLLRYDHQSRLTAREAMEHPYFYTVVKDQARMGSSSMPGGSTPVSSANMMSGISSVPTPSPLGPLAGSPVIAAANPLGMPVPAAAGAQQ
Chain of Serine/threonine-protein kinase Nek7 (Homo sapiens) (Q8TDX7 whole entry, looked up): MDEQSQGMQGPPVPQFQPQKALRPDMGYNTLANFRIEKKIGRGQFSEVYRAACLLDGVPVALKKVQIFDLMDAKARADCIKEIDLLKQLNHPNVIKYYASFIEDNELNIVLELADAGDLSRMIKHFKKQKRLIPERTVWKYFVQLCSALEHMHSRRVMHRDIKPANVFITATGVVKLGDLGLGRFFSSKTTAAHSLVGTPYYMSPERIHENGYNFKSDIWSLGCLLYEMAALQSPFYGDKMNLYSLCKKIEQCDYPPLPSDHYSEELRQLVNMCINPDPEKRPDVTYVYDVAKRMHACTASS
Chain of Serine/threonine-protein kinase Nek6 (Homo sapiens) (Q9HC98 whole entry): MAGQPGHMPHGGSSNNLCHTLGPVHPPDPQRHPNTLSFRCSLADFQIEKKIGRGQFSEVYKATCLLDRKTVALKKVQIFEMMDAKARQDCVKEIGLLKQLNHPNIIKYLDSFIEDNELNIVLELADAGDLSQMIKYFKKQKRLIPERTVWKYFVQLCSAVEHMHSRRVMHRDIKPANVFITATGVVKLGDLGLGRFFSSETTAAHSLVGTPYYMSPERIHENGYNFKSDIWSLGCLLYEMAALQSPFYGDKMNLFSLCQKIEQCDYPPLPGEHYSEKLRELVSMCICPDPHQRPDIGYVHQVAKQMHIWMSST
Chain of Sphingosine kinase 1 (Homo sapiens) (Q9NYA1 whole entry): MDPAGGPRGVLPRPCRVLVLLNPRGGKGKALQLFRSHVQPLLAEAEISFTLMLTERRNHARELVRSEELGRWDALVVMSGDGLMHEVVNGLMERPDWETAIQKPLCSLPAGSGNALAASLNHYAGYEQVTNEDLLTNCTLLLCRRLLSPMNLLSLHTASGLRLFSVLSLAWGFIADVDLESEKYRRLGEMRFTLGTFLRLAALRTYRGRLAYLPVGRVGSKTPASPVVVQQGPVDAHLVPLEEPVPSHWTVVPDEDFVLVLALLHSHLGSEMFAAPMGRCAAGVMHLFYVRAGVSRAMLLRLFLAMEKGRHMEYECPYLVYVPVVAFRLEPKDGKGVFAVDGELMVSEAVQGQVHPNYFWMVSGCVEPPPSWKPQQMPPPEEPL

Structure (SMILES)	inhibition [1] [%]	inhibition [2] [%]	inhibition [3] [%]	inhibition [4] [%]	inhibition [5] [%]	inhibition [6] [%]	inhibition [7] [%]	inhibition [8] [%]	inhibition [9] [%]	inhibition [10] [%]	inhibition [11] [%]	inhibition [12] [%]	inhibition [13] [%]	inhibition [14] [%]	inhibition [15] [%]	inhibition [16] [%]	inhibition [17] [%]	inhibition [18] [%]	inhibition [19] [%]	inhibition [20] [%]
Fc1ccc(-c2ncn(C3CCNCC3)c2-c2ccnc(Oc3ccc(F)c(F)c3)n2)cc1	-0.78	1.4	-2.94	1.69	3.12	-1.24	3.68	6.9	5.72	6.6	4.67	2.19	0.52	5.55	4.23	0.84	2.1	3.19	6.72	6.39
CS(=O)(=O)CCNCc1ccc(-c2ccc3ncnc(Nc4ccc(OCc5ccccc5)c(Br)c4)c3c2)o1	-1.39	-0.25	-1.58	13.7	5.24	3.37	1.56	9.38	11	6.98	4.71	1.95	1.93	5.02	3.81	4.55	3.89	3.08	5.42	6.05
